The values below come from PubChem BioAssay (EPA / NIEHS).

The structures appear in SMILES notation. Results filed as inconclusive are left out. Where a structure was tested more than once in an assay, its records may differ in their call. Calls of active or inactive are those of the source. How the source made its calls, unless noted: active means hit-call score of the fitted dose curve at least 0.9, where 1 is the maximum; inconclusive means response in the unintended direction; inactive means score below 0.9.

The nature of assay [1]: ATG_TAL_CIS: Attagene CIS-FACTORIAL HepG2 Assay for human TAL Basal Promoter (AID 2282966; active means hit-call score of the fitted dose curve at least 0.9, where 1 is the maximum; inactive means score below 0.9;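 further: background control endpoint measuring basal TAL promoter reporter mRNA not a specific factor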). The conditions noted are these: HepG2 Attagene cis-factorial TAL promoter reporter; actives raise or lower the signal. The method in brief:
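Background-control endpoint: basal TAL promoter reporter transcripts in transiently transfected HepG2, measured 24 h after dosing. Read-out by RT-PCR with fluorescent primer extension and capillary electrophoresis; gain or loss of signal fitted relative to DMSO.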

The nature of assay [2]: ATG_TGFb_CIS: Attagene CIS-FACTORIAL HepG2 Assay for human Transforming Growth Factor (TGF) (AID 2282967; active means hit-call score of the fitted dose curve at least 0.9, where 1 is the maximum; inactive means score below 0.9). Conditions: HepG2 Attagene CIS TGFb reporter, mRNA transcription; actives raise or lower the signal. The method in brief: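 Multiplexed cis-reporter HepG2 system, 24 h treatment; mRNA induction read by fluorescence after RT-PCR and CE; DMSO negative control, bidirectional curve fitting.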

A short description of assay [3]: ATG_VDRE_CIS: Attagene CIS-FACTORIAL HepG2 Assay for human Vitamin D Receptor Element (VDRE) (AID 2282968; active means hit-call score of the fitted dose curve at least 0.9, where 1 is the maximum; inactive means score below 0.9). The conditions noted are these: HepG2 VDRE cis-reporter transcription, actives raise or lower the signal. In short, it runs like this:
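Compounds were applied for 24 h to HepG2 cells transfected with promoter-regulated reporter units. Total RNA was reverse-transcribed, and reporter amplicons were fluorescently labelled and sized by capillary electrophoresis.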

The target in assay [4] is Estrogen receptor (Homo sapiens) (UniProt P03372). Put plainly: ATG_ERa_TRANS: Attagene TRANS-FACTORIAL HepG2 Assay for human Estrogen Receptor alpha (ERa) (AID 2282970). The conditions noted are these: HepG2 Attagene TRANS ERa GAL4 reporter, mRNA. The method in brief: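 Reporter transcripts were measured 24 h after dosing by RT-PCR with fluorescent primer extension and capillary electrophoresis. The system is transiently transfected HepG2 expressing exogenous NR-Gal4 chimeras driving GAL4-UAS reporters; DMSO is the baseline.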

Assay [5] has as its target X-box-binding protein 1 (Homo sapiens) (UniProt P17861). Put plainly: ATG_Xbp1_CIS: Attagene CIS-FACTORIAL HepG2 Assay for human X-box Binding Protein 1 (XBP1) (AID 2282972; active means hit-call score of the fitted dose curve at least 0.9, where 1 is the maximum; inactive means score below 0.9). The conditions noted are these: HepG2 XBP1 cis-element reporter, Attagene multiplex; actives raise or lower the signal. The method in brief:
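Multiplexed cis-reporter readout in transfected HepG2 liver cells. Exposure lasted 24 hours. Activity in either direction was fitted against DMSO as negative control and baseline.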

A short description of assay [6]: ATG_M_19_TRANS: Attagene TRANS-FACTORIAL HepG2 Assay for M19 Transcription Factor (Internal Marker) (AID 2282974). The conditions noted are these: HepG2 Attagene TRANS-FACTORIAL M19 internal marker reporter. In short, it runs like this: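 Multiplexed TRANS format: HepG2 liver cells bearing transient GAL4-UAS reporter units, chemical treatment 24 h, reporter transcripts quantified by RT-PCR plus capillary electrophoresis. DMSO defines baseline.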

The nature of assay [7]: ATG_GAL4_TRANS: Attagene TRANS-FACTORIAL HepG2 Assay for GAL4 (Internal Marker) (AID 2282976). The conditions noted are these: HepG2 Attagene TRANS GAL4 internal marker reporter. The method in brief:
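In transfected human HepG2 liver cells dosed 24 h, GAL4 reporter mRNA serves as a baseline marker. Detection by RT-PCR with fluorescent capillary electrophoresis, activity fitted upward relative to DMSO.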

Assay [8] addresses Oxysterols receptor LXR-alpha (Homo sapiens) (UniProt Q13133). Put plainly: ATG_LXRa_TRANS: Attagene TRANS-FACTORIAL HepG2 Assay for human Liver X Receptor alpha (LXRa) (AID 2282980). Conditions: HepG2 Attagene TRANS reporter, LXRa transactivation. The method in brief: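 Chemical-induced reporter mRNA measured by RT-PCR with fluorescent labelling and capillary electrophoresis after 24 h dosing of transiently transfected HepG2 cells expressing exogenous NR-Gal4 chimeras; increases scored against DMSO baseline.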

In assay [9] the target is Oxysterols receptor LXR-beta (Homo sapiens) (UniProt P55055). Put plainly: ATG_LXRb_TRANS: Attagene TRANS-FACTORIAL HepG2 Assay for human Liver X Receptor beta (LXRb) (AID 2282981). Conditions: HepG2 Attagene TRANS GAL4-LXRb reporter, mRNA. In short, it runs like this: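 Multiplexed reporter assay, HepG2, 24 h dosing. Fluorescence of labelled RT-PCR products after capillary electrophoresis gives transcript level; positive fitting direction relative to DMSO.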

For assay [10], the target named is Transcriptional activator Myb (Homo sapiens) (UniProt P10242). Briefly: ATG_Myb_CIS: Attagene CIS-FACTORIAL HepG2 Assay for human Myeloblastosis (Myb) Proto-Oncogene Transcription Factor (AID 2282986; active means hit-call score of the fitted dose curve at least 0.9, where 1 is the maximum; inactive means score below 0.9). The conditions noted are these: HepG2 Attagene CIS-FACTORIAL Myb reporter transcription; actives raise or lower the signal. In short, it runs like this: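 Using HepG2 liver cells bearing transiently transfected cis-promoter reporter constructs, the assay measures induction or loss of reporter mRNA after 24 hours of dosing. Detection used fluorescently labeled RT-PCR products separated by capillary electrophoresis.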

Assay [11] is described as follows: ATG_M_32_TRANS: Attagene TRANS-FACTORIAL HepG2 Assay for M32 Transcription Factor (Internal Marker) (AID 2282984). The conditions noted are these: HepG2 Attagene TRANS M32 internal marker reporter. The method in brief: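 Internal-marker readout from a multiplexed transcription reporter panel. HepG2 cells were transfected with GAL4-UAS reporter units, treated 24 hours, and reporter transcript levels determined by fluorescence after RT-PCR and capillary separation.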

In assay [12] the target is Nuclear respiratory factor 1 (Homo sapiens) (UniProt Q16656). Briefly: ATG_NRF1_CIS: Attagene CIS-FACTORIAL HepG2 Assay for human Nuclear Respiratory Factor 1 (NRF1) Orphan Gene (AID 2282987; active means hit-call score of the fitted dose curve at least 0.9, where 1 is the maximum; inactive means score below 0.9). Conditions: HepG2 NRF1 cis-element reporter, Attagene multiplex; actives raise or lower the signal. The method in brief: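 Reporter mRNA induction or loss in HepG2 cells after 24 h dosing; cis-regulated reporter constructs report endogenous transcription-factor activity. Quantified by RT-PCR/capillary electrophoresis fluorescence, DMSO-referenced.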

Assay [13] concerns the target Glucocorticoid receptor (Homo sapiens) (UniProt P04150). Briefly: ATG_GR_TRANS: Attagene TRANS-FACTORIAL HepG2 Assay for human Glucocorticoid Receptor (GR) (AID 2282978).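 Further: activators score as hits since higher reporter transcript over DMSO is fitted.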 Conditions: HepG2 Attagene TRANS GR reporter, mRNA transcription. The method in brief: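 Transiently transfected HepG2 cells express chimeric NR-GAL4 proteins acting on GAL4-UAS reporter units. Compounds are applied for 24 h. mRNA induction over DMSO is measured by capillary electrophoresis.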

Assay [14] has as its target Hepatocyte nuclear factor 4-alpha (Homo sapiens) (UniProt P41235). Briefly: ATG_HNF4a_TRANS: Attagene TRANS-FACTORIAL HepG2 Assay for human Hepatocyte Nuclear Factor 4 alpha (HNF4a) (AID 2282982). The conditions noted are these: HepG2 HNF4a transactivation reporter, mRNA readout. In short, it runs like this:
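Endpoint reflects transcriptional activation of a GAL4-UAS reporter by an HNF4a-GAL4 chimera in transfected HepG2 cells, 24 h post-dosing. Fluorescence from RT-PCR products separated by capillary electrophoresis; DMSO baseline.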

Assay [15] is described as follows: ATG_M_06_TRANS: Attagene TRANS-FACTORIAL HepG2 Assay for M06 Transcription Factor (Internal Marker) (AID 2282983). Conditions: HepG2 Attagene TRANS M06 internal marker reporter. In short, it runs like this: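 Background-control reporter readout: after 24 h chemical exposure of transiently transfected HepG2 (GAL4-UAS reporter units), mRNA quantified by RT-PCR with fluorescent labeling and capillary electrophoresis. Gain-of-signal fitting against DMSO baseline.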

For assay [16], the target named is Nuclear receptor subfamily 4 group A member 2 (Homo sapiens) (UniProt P43354). Put plainly: ATG_NURR1_TRANS: Attagene TRANS-FACTORIAL HepG2 Assay for human Nuclear Receptor Related Protein 1 (NURR1) (AID 2282985). Conditions: HepG2 Attagene TRANS reporter, mRNA readout. The method in brief:
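Endpoint: reporter mRNA increase relative to DMSO. HepG2 cells transfected with reporter units, treated 24 h; RNA processed by RT-PCR, labelling, HpaI digestion and capillary electrophoresis.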

Assay [17] addresses Nuclear receptor subfamily 1 group I member 3 (Homo sapiens) (UniProt Q14994). Briefly: ATG_CAR_TRANS: Attagene TRANS-FACTORIAL HepG2 Assay for human Constitutive Androstane Receptor (CAR) (AID 2282969).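 Further: activators raise reporter mRNA above DMSO so AC50 marks induction.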 Conditions: HepG2 Attagene TRANS-FACTORIAL CAR reporter. In short, it runs like this:
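Transiently transfected HepG2, multiplex TRANS reporters (CAR-Gal4 chimera driving GAL4-UAS reporter). 24 h dosing. Readout: reporter transcript by RT-PCR + capillary electrophoresis, fluorescence intensity; positive direction vs DMSO.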

The target of assay [18] is Steroid hormone receptor ERR1 (Homo sapiens) (UniProt P11474). Put plainly: ATG_ERRa_TRANS: Attagene TRANS-FACTORIAL HepG2 Assay for human Estrogen-Related Receptor alpha (ERRa) (AID 2282971). Conditions: HepG2 Attagene TRANS reporter, ERRa transactivation. The method in brief: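 Reporter transcripts from ERRa-Gal4 chimera activity measured in transiently transfected human HepG2 cells 24 hours after dosing, using RT-PCR with 6-FAM primer extension, HpaI digestion and capillary electrophoresis; DMSO is baseline.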

The target in assay [19] is Estrogen-related receptor gamma (Homo sapiens) (UniProt P62508). Put plainly: ATG_ERRg_TRANS: Attagene TRANS-FACTORIAL HepG2 Assay for human Estrogen-Related Receptor gamma (ERRg) (AID 2282977).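 Further: hits increase reporter signal over DMSO so potencies reflect activators.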 The conditions noted are these: HepG2 Attagene TRANS reporter, ERRg transactivation. The method in brief:
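Exogenous NR-Gal4 chimera activity measured as reporter transcript induction after 24 h in transiently transfected HepG2 cells. RNA reverse-transcribed, PCR-amplified, 6-FAM-labelled and resolved by capillary electrophoresis; increase over DMSO baseline.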

Chain of Glucocorticoid receptor (Homo sapiens) (P04150 whole entry, looked up, the tested form may be a part): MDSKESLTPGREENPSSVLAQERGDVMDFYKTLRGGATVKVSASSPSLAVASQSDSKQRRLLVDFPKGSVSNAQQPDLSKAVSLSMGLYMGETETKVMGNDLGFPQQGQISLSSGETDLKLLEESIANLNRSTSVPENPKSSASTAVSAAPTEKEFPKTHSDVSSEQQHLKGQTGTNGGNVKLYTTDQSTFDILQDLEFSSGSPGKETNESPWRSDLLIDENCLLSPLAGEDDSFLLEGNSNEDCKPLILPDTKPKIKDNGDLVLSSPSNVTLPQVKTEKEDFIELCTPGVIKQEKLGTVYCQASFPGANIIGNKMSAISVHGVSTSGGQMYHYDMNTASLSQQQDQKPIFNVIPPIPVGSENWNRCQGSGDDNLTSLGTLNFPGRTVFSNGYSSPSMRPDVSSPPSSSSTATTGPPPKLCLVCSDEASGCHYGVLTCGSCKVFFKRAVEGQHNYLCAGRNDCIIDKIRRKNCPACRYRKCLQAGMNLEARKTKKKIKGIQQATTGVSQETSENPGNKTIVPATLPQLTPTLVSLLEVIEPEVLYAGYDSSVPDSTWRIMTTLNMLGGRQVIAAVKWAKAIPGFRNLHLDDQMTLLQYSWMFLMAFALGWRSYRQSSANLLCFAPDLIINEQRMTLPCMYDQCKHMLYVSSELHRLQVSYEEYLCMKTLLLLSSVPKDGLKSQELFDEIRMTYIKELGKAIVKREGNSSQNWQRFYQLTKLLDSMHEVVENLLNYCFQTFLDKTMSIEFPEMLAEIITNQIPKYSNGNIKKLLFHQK
Chain of X-box-binding protein 1 (Homo sapiens) (P17861 whole entry, looked up): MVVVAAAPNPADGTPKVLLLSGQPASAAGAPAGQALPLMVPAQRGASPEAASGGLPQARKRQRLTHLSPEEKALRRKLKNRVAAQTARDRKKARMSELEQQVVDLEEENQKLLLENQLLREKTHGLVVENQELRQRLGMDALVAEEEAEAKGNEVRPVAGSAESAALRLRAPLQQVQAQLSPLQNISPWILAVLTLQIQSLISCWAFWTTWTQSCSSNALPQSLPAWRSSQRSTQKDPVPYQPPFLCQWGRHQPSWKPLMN
Chain of Nuclear respiratory factor 1 (Homo sapiens) (Q16656 whole entry, looked up): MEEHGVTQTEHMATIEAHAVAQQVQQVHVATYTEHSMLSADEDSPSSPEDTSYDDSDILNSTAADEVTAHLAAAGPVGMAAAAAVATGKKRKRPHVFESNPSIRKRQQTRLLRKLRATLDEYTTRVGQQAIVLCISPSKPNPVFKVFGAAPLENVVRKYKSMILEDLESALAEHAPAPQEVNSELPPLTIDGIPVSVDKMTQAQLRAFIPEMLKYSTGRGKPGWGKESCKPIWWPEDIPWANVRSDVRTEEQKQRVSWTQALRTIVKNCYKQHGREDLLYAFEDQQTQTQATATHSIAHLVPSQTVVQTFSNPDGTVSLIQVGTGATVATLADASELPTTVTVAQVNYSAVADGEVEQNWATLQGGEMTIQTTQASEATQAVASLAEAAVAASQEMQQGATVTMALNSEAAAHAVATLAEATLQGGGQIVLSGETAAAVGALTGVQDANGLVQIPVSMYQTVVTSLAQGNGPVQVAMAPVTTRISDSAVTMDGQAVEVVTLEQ
Chain of Oxysterols receptor LXR-beta (Homo sapiens) (P55055 whole entry, looked up, the tested form may be a part): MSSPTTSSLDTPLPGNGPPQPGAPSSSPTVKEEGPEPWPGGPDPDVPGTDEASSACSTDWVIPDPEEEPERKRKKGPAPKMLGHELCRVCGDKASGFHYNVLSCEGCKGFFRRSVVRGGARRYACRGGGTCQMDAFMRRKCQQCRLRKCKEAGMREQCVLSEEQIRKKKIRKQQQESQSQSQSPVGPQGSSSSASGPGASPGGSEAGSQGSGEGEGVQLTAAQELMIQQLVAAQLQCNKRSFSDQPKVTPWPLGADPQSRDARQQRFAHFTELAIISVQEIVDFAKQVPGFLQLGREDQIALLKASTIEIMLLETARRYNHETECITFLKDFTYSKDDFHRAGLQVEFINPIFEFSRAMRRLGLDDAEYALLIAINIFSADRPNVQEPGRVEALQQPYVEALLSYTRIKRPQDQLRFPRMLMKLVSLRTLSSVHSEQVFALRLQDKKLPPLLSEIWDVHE
Chain of Estrogen receptor (Homo sapiens) (P03372 whole entry, looked up, the tested form may be a part): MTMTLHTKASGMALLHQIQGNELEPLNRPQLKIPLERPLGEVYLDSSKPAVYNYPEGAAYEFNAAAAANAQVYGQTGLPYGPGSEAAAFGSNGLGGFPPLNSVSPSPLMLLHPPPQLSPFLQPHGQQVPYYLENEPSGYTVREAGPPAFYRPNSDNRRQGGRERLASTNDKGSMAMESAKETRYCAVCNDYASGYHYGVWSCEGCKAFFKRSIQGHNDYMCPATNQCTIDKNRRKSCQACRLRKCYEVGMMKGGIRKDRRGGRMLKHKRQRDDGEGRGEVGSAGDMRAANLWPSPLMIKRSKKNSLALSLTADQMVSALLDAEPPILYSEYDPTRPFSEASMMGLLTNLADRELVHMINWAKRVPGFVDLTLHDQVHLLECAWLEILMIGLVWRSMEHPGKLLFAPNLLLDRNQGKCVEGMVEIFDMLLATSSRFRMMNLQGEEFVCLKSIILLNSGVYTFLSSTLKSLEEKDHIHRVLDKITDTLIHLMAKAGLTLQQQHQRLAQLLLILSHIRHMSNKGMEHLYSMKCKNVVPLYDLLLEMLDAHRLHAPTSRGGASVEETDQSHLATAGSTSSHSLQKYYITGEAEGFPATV
Chain of Transcriptional activator Myb (Homo sapiens) (P10242 whole entry, looked up): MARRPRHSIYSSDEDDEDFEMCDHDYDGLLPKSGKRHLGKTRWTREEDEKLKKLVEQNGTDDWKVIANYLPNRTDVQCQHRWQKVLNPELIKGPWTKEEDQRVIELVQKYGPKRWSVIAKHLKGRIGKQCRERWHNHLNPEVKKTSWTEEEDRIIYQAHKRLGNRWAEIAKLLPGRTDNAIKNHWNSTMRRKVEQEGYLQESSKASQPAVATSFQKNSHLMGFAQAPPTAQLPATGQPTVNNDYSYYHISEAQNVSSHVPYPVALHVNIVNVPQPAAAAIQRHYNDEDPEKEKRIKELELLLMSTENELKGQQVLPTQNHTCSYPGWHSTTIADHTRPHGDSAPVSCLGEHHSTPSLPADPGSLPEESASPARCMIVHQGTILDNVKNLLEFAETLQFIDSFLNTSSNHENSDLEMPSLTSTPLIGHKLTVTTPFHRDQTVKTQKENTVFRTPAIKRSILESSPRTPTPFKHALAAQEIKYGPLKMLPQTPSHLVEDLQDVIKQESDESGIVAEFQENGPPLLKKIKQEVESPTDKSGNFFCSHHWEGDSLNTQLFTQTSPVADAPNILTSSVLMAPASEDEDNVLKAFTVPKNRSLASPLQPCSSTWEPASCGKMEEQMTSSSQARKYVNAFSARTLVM
Chain of Nuclear receptor subfamily 4 group A member 2 (Homo sapiens) (P43354 whole entry, looked up): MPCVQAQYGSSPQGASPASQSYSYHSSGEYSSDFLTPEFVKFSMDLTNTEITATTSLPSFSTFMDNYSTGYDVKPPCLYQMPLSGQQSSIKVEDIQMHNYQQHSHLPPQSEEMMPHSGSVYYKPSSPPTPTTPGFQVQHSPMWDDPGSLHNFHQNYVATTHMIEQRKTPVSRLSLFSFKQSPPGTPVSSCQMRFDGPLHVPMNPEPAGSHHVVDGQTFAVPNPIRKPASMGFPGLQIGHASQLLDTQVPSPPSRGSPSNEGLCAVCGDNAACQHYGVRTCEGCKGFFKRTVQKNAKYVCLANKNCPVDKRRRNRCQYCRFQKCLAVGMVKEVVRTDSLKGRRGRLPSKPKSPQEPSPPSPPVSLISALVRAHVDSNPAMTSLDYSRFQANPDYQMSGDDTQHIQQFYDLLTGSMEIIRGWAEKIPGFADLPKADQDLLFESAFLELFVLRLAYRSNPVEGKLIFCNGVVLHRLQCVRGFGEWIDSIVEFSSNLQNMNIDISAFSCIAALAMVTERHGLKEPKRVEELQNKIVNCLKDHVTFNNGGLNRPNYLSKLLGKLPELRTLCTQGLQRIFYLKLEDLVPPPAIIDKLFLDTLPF
Chain of Oxysterols receptor LXR-alpha (Homo sapiens) (Q13133 whole entry, looked up, the tested form may be a part): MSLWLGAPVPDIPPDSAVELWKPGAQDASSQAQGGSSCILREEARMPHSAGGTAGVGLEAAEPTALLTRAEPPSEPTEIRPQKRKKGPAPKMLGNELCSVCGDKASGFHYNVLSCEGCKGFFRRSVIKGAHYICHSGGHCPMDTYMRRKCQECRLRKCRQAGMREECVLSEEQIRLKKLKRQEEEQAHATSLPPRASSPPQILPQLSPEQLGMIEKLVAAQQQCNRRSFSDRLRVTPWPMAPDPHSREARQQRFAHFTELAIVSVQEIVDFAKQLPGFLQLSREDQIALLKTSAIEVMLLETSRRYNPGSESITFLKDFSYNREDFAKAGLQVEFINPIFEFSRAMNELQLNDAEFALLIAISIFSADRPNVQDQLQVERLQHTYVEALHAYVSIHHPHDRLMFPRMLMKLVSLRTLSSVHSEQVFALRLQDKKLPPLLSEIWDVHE
Chain of Hepatocyte nuclear factor 4-alpha (Homo sapiens) (P41235 whole entry, looked up, the tested form may be a part): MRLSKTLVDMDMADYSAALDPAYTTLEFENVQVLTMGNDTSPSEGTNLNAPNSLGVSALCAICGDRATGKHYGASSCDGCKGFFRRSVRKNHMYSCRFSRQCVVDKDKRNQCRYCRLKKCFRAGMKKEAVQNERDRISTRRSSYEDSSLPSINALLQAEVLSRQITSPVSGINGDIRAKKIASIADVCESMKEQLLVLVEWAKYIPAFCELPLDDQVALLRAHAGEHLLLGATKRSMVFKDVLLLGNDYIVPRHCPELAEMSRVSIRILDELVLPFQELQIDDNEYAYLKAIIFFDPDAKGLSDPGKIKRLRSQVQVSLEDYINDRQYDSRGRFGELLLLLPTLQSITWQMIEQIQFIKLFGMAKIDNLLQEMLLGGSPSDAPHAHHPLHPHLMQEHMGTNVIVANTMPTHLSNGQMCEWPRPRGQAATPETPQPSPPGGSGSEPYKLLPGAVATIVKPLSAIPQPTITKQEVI

Turning to `Nc1ccn([C@@H]2O[C@H](CO)[C@@H](O)[C@@H]2O)c(=O)n1`, the compound was classed as inactive in assay [1], in [2], in assay [3], in [5], in assay [6] and in assay [7]. Moreover, the result in assay [8], in assay [9] and in [10] was inactive. The AC50 in [4] is 40 µM (active).
Regarding `CCCCCCCCCCCCCCO`, the AC50 was 100 µM (active) in assay [1] and 168 µM (active) in [10]. Further, the result in assay [2], in assay [3], in assay [4], in assay [5], in [6] and in assay [9] was inactive. Also, the outcome in assay [11] and in assay [12] was inactive.
`C[C@]12C=CC(=O)C=C1CC[C@H]1[C@@H]3C[C@@H](O)[C@](O)(C(=O)CO)[C@@]3(C)C[C@H](O)[C@@]12F`: the result in assay [1], in assay [2], in assay [3], in assay [5], in assay [8] and in assay [14] was inactive. In addition, the outcome in [15], in assay [16] and in assay [10] was inactive. The concentration at half-maximal activity (AC50) in assay [4] is 37.2 µM (active); in [13], 0.0585 µM (active).
As to `CCCC(CCC)C(=O)O`, the call in assay [1], in assay [2], in [3], in [4], in [5] and in assay [6] was inactive. The result in assay [7], in assay [13], in assay [15], in assay [11], in assay [16] and in assay [10] was inactive. In assay [12], the outcome was inactive.
For the compound `OCc1ccccc1`, the outcome in assay [1], in [2], in assay [3], in assay [17], in [18] and in assay [5] was inactive. Further, the result in assay [6], in assay [7], in assay [19], in assay [13], in [9] and in assay [14] was inactive. In addition, the outcome in [15], in assay [11], in assay [16] and in assay [10] was inactive. Further, the AC50 in assay [16] is 14.2 µM (active).

For orientation: AC50 means the midpoint of the concentration-response curve, whichever way the signal moves.
